Records with an inconclusive call do not appear. A call without a number means that no potency is given here. The source made the active and inactive calls. Calls come from the whole dose curve; as a rule, active = well fitted inhibition curve with a large enough effect; inconclusive = small, poorly fitted or top-dose-only effect; inactive = flat fitted curve, though single readings scatter.

The experiment can be described thus: Counterscreen Assay for Enhancers of SMN2 Splice Variant Expression: Modulation of SMN1 Expression. The conditions noted are these: HEK293 SMN1-luciferase reporter, luminescence, 30-36 h; series mostly up to 22.8 µM. Put shortly:
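Luciferase counterscreen for nonspecific expression modulators: SMN1-luciferase chimera stably expressed in HEK293, 2000 cells/well, treated 30-36 h at 37C with compound or 4.5mM sodium butyrate control, then One Glo luminescence read.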
(A counterscreen serves to expose hits that act by an unwanted route or on another target.)
Take `COc1ccc(OC)c(-c2csc(N3CCC(c4ccccc4)CC3)n2)c1`: the Potency result is “inactive”.
Take `COC(=O)C1=C(C)NC(=O)/C1=C\c1cc(C)n(-c2ccccc2F)c1C`: the Potency entry is “inactive”.
Take `O=C(Nc1nc(-c2ccc3ccccc3c2)cs1)C1CCN(S(=O)(=O)c2cccs2)CC1`: the Potency result is “inactive”.
The value for `COc1ccc(-c2csc(N3CCC(c4ccccc4)CC3)n2)cc1` was “inactive”; that for `COc1cccc(NC(=O)CSc2nc3ccccc3nc2N2CCOCC2)c1` was 5.01 µM (active); that for `COc1ccc(-c2csc(N3CCC(C(N)=O)(N4CCCCC4)CC3)n2)cc1` was “inactive”.
Take `FC(F)C(F)(F)C1=CC(c2cccs2)=NCCN1`: the Potency result was “inactive”.
`OCCCNc1nc(-c2ccc(Cl)cc2)nnc1-c1ccc(Br)cc1`: the Potency result was “inactive”.
The value for `Clc1ccc(-c2nnc(-c3ccccc3)nc2N2CCSCC2)cc1` was “inactive”; that for `CN1CCN(c2nc(-c3ccc(Br)cc3)nnc2-c2ccccc2)CC1` was “inactive”.
As to `CCCc1sc(N2CCCC(C(N)=O)C2)nc1-c1ccccc1` (stereo not drawn), the Potency entry was “inactive”.
`Cc1ccc(-c2nnc(-c3ccccc3)c(-c3ccccc3)n2)cc1`: the Potency result was “inactive”.
Take `Clc1nc(NCc2ccco2)c2[nH]cnc2n1`: the Potency entry was “inactive”.
For `Nc1ccccc1-c1nnn(CC(=O)N2CCCc3ccccc32)n1`, the Potency entry is “inactive”.
With `O=C(NCCc1cn2ccsc2n1)c1cccs1`, the Potency result is “inactive”.
The value for `NC(=O)C1(N2CCCCC2)CCN(c2nc(-c3ccccc3)cs2)CC1` was “inactive”; that for `c1ccc(-c2nnc(-c3ccccc3)c(-c3c[nH]c4ccccc34)n2)cc1` was “inactive”.
On to `FC(F)(F)c1nnc(-c2ccccc2)nc1Oc1ccccc1`, for which the Potency entry is “inactive”.
With `Cc1ccc(C2c3c(oc4ccccc4c3=O)C(=O)N2CCCN2CCOCC2)o1` (stereo not drawn) the entry was “inactive”; with `Brc1ccc(-c2nnc(-c3ccccc3)c(N3CCSCC3)n2)cc1`, “inactive”; with `FC(F)(F)c1cccc(Oc2nc(-c3ccccc3)nnc2C(F)(F)F)c1`, “inactive”.
`CC(C)(C)n1nnnc1C(c1ccc2ncccc2c1)N1CCSCC1` (stereo not drawn): the Potency entry was “inactive”.
Take `O=C1CCC(C(=O)Nc2cccc3ccccc23)N1` (stereo not drawn): the Potency result was “inactive”.

The values are drawn from PubChem BioAssay AID1739 (National Center for Advancing Translational Sciences (NCATS), 2009).
